# Compound activity (PubChem BioAssay)
# A selection: hits, their analogues and other compounds. The true share with any hit is near 3.4%.
# FBW7 act: FBW7 E3 ligase activators, primary screen, biochemical, AlphaScreen, human; AID 1259310, 2017; AlphaScreen FBW7–phospho-cyclin E peptide binding, activator screen; 650,000 compounds, 0.13% hits; normalized activity (activation), % at 26.1 µM; in the data active = normalized activity above about 1.9%;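 also: purified mutant Fbw7 with reduced substrate affinity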
# MITF inh: MITF inhibitors, primary screen, biochemical, AlphaScreen, human. Microphthalmia-associated transcription factor (Homo sapiens), O75030. AlphaScreen MITF homodimerization, bead proximity signal. inhibition, % at 2.6 µM. 650,000 compounds, 0.91% hits. AID 1259374, 2018; in the data active = inhibition above about 50%;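 also: 0% = vehicle wells with protein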
# GPR151 activ: activators of human GPR151, primary screen, cell-based, PathHunter beta-arrestin, luminescence. G-protein coupled receptor 151 (Homo sapiens), Q8TDV0. PathHunter beta-arrestin GPR151 cells. activation, % at 11.2 µM. 650,000 compounds, 1% hits. AID 1508602, 2020; in the data active = activation above about 4.9%;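 also: 0% = median of compound wells and 100% = cells with positive control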
# Target sequence (Q8TDV0 whole entry, looked up): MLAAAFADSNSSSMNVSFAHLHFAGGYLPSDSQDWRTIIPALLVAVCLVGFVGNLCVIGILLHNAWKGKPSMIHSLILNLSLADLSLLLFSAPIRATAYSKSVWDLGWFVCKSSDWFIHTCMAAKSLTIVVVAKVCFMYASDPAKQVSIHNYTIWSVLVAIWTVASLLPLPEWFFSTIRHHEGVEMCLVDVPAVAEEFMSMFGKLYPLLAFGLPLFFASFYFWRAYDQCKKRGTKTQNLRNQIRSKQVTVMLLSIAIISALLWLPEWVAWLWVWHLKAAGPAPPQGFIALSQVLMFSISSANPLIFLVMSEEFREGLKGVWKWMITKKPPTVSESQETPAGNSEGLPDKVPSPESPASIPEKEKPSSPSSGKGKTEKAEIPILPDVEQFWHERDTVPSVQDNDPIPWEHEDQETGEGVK
# TEAD-YAP inh: TEAD-YAP interaction inhibition, primary screen, TEAD-YAP interaction inhibitor project, luminescence, HEK-TIYL cells. TEAD-Gal4/YAP UAS-luciferase luminescence. inhibition, % at 9.12 µM. 640,000 compounds, 1.4% hits. AID 1259422, 2018; in the data active = inhibition above about 32%;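 also: 0% = median of test compound wells and 100% = reference inhibitor wells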
# MITF confirm: MITF inhibitors, retest of hits, confirmation, biochemical, AlphaScreen, triplicate; 4,700 compounds, 16% hits; AID 1259372, 2018; shares compounds with MITF inh; AlphaScreen MITF homodimerization, biotin/His-MITF beads; inhibition, % at 2.6 µM;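 active = inhibition above a cutoff derived from the DMSO control wells, cut at about 28% in these data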;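 also: 0% = MITF dimer wells with DMSO only; inhibitors lower the bead chemiluminescence by keeping MITF from dimerizing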
# AlphaScreen DR: AlphaScreen optical interference compounds, dose response, counter-screen, biochemical, HTS; AlphaScreen optical interference counterscreen, cell-free; shares compounds with MITF inh; 480 compounds, 6% hits; IC50, µM; AID 1259373, 2018; call rule not given here
# AS interf ctr: AlphaScreen optical interference compounds, counter-screen for MITF inhibitor project, biochemical, triplicate. 4,700 compounds, 7.6% hits. shares compounds with MITF inh. inhibition, % at 2.6 µM. LysRS AlphaScreen counterscreen, signal interference;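 active = inhibition above a cutoff derived from the DMSO control wells, cut at about 30% in these data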
# The depositor's hits bear a star; . = not tested or not shown.
SMILES,FBW7 act,MITF inh,GPR151 activ,TEAD-YAP inh,MITF confirm,AS interf ctr,others
O=[N+]([O-])c1ccccc1S(=O)(=O)N1CCN(Cc2ccccc2Br)CC1,0,65*,0,6,0,17,
CCCN(CCC)C(=O)c1c(NC(C)=O)sc2c1CCCCC2,0,65*,2,-10,63*,38*,
COC(=O)c1ccc(CN2CCC(Cn3cnc4ccccc43)CC2)cc1,0,82*,-1,16,7,20,
O=C(O)CCc1ccc(-c2cnn3c(NCc4ccccn4)ccnc23)cc1,-1,24,-1,14,.,.,
O=[N+]([O-])c1cc(Cl)c(O)c2ncccc12,0,37,-1,10,.,.,
CC(C)n1cnc2c(NCc3cccnc3)nc(NC3CCN(Cc4ccccc4)CC3)nc21,0,8,1,-2,.,.,
COc1cc(CN2CCN(Cc3ccncc3)CC2)cc(OC)c1OC,0,70*,0,14,14,16,
CN(C)CCN(Cc1ccccc1)Cc1ccc([N+](=O)[O-])cc1,0,66*,0,-8,5,2,
Cc1ccc2c3c(ccc2n1)NC1=C(C(=O)CCC1)C3c1ccc(-c2ccccc2)cc1 (centres undefined),0,-6,0,5,.,.,
CCOc1ccc(-c2cn3nc(COc4ccc(Cl)cc4Cl)n4c3c2CCCC4)cc1,1,59*,-2,-16,-9,-5,
CC(C(=O)Nc1ncn[nH]1)c1ccc([N+](=O)[O-])cc1 (centres undefined),-1,8,-1,12,.,.,
Clc1ccc(-c2csc(N/N=C\c3ccco3)n2)cc1,0,22,4,-43,.,.,
CCOC(=O)C1=C(C)NC(=O)NC1c1cc(Br)c(OCc2ccccc2)c(OC)c1 (centres undefined),0,22,1,-4,.,.,
O=C(CSCC(=O)Nc1cccc(C(F)(F)F)c1)Nc1cccc(C(F)(F)F)c1,0,-2,1,4,.,.,
O=C(/C=C/c1cccs1)N1CCC(Cn2cnc3ccccc32)CC1,0,65*,1,4,9,10,
COc1cc(OC)c(OC)cc1CN1CCN(Cc2ccccn2)CC1,0,71*,-2,-8,9,16,
COc1ccc(CN2CCN(Cc3ccccn3)CC2)cc1Br,0,68*,0,3,6,18,
CC1CCC(NC(=O)C2CCC(CNc3c(N4CCOCC4)c(=O)c3=O)CC2)CC1 (centres undefined),1,-1,0,12,.,.,
OCCC1CN(Cc2cn[nH]c2C2CCCCC2)CCN1Cc1cccs1 (centres undefined),0,3,2,0,.,.,
CCOC(=O)N1CCC(N2C(=O)c3ccccc3C2Nc2ccccc2C(=O)OC)CC1 (centres undefined),0,62*,-1,2,3,13,
CCOc1ccc(NC(=O)c2cc(OC)c(OC)cc2[N+](=O)[O-])cc1,0,-19,2,2,.,.,
CN(c1cccc(NS(=O)(=O)c2ccc([N+](=O)[O-])cc2)c1)S(C)(=O)=O,0,51*,-2,13,34*,7,AlphaScreen DR=>6.5
CN1CCCN(Cc2ccc3c(c2)OCO3)CC1,0,52*,3,-4,2,1,
CCC(C)NCCOc1ccc(Br)cc1 (centres undefined),0,76*,-1,4,-14,1,
Nc1cccc(Oc2ncc(-c3ccc(F)cc3)cn2)c1,0,6,3,-46,.,.,
CC1CCN(C(=O)Oc2ccccc2)CC1,0,2,1,1,.,.,
CCC(C)OC(=O)C1=C(C)NC2=C(C(=O)CC(c3ccccc3)C2)C1c1cc(OC)c(OC)cc1Br (centres undefined),0,63*,0,0,14,17,
Cc1cc(C(=O)COc2ccccc2C(N)=O)c(C)n1CCc1ccccc1,0,2,1,16,.,.,
Cc1ccc(NC(=O)c2sc3ncnc(N4CCN(c5ccccc5F)CC4)c3c2C)c(Br)c1,2.0*,24,1,-5,.,.,
